Data on 1 molecule can be found in PubChem BioAssay (NCATS).

Each structure is given as a SMILES string. A number with no mark means an inactive call. Results filed as inconclusive are left out. The source made the active and inactive calls. The call rests on the fitted dose curve; in most records, active means well fitted curve in the direction sought with a large enough effect; inconclusive means small, poorly fitted or top-dose-only effect, or another doubt; inactive means no such curve, though single readings can be large; an effect the other way counts as inactive or inconclusive.

Experiment [1] has as its system Zika virus NS2B-NS3 protease (unlinked). Put plainly: Optimization of GU AMC qHTS for Zika virus inhibitors: Unlinked NS2B-NS3 protease assay (AID 1347151). Further: potency means the concentration at half of the fitted maximal effect; nearly all actives have a fitted effect of over 80% in size. Summed up:
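Unlinked protease (25 nM final); buffer 10 mM Tris-HCl pH 8.0 + 0.01% Tween 20; AMC substrate; 15 min RT, dark; Δfluorescence normalized to no-inhibitor/no-enzyme controls; 4-parameter Hill fit.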
A general note: Quantitative high-throughput screening tests each substance at several concentrations.

A short description of experiment [2]: Confirmatory screen GU Rhodamine qHTS for Zika virus inhibitors qHTS (AID 1347157). Further: potency means the concentration at half of the fitted maximal effect; nearly all actives have a fitted effect of over 70% in size. Summed up: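 Noncovalent NS2B hydrophilic domain/NS3 protease complex (25 nM final) in 10 mM Tris-HCl pH 8.0, 0.01% Tween 20, preincubated 15 min with compounds (up to 114 microM), then 1.5 microM Rhodamine110 substrate. Fluorescence change over 15 min fitted to 4-parameter Hill.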

Experiment [3] can be described thus: ZIKV-mCherry secondary qHTS for Zika virus inhibitors (AID 1347158). Further: potency means the concentration at half of the fitted maximal effect. Summed up:
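Percent infection is the share of Hoechst-identified Vero nuclei with mCherry signal above 450 RFU (3 SD over negative controls). Cells were infected with recombinant ZIKV-mCherry at MOI 1 after compound addition and imaged 48–72 h later.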

The nature of experiment [4]: Confirmatory screen NINDS Rhodamine qHTS for Zika virus inhibitors (AID 1347161). Further: potency means the concentration at half of the fitted maximal effect; nearly all actives have a fitted effect of over 60% in size. In short, it runs like this:
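Single-chain NS2B-NS3 protease, 25 nM, pH 8.0; compounds preincubated 15 min. Activity: Rhodamine110 release from 1.5 microM substrate over 15 min, room temperature, data fitted to 4-parameter Hill.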

For experiment [5], the system named is Zika virus NS2B-NS3 protease (linked). Put plainly: 384 well plate NINDS AMC confirmatory qHTS for Zika virus inhibitors (AID 1347163). Further: potency means the concentration at half of the fitted maximal effect; nearly all actives have a fitted effect of over 50% in size. Summed up: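 Fluorescence at 355/460 nm was read after 25 minutes of cleavage of 30 microM Ac-VKTGKR-AMC at room temperature, in the dark. Before substrate addition, compounds (up to 1 mM final) sat ~15 minutes with 5, 30 or 60 nM linked protease. Signals were normalized to no-enzyme and no-inhibitor wells.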

In experiment [6] the test system is Zika virus NS2B-NS3 protease (linked construct). Put plainly: 384 well plate NINDS Rhodamine confirmatory qHTS for Zika virus inhibitors (AID 1347164).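 Further: fluorescence from protease cleavage of Ac-LKRR-rhodamine 110 substrate; top concentration of the series differs between compounds; nearly all actives have a fitted effect of over 65% in size.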 Summed up:
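Enzyme (final 5/30/60 nM) + cpd (DMSO), ~15 min; add Ac-LKRR-Rd 10 microM final; 25 min RT, dark; FI ex 485/em 538; normalized to no-enzyme, no-inhibitor ctrls; aprotinin intraplate ctrl.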

In experiment [7] the target is Lysine-specific demethylase 5B (Homo sapiens) (UniProt Q9UGL1). Put plainly: Optimization screen for KDM5B Histone Demethylases FDH coupled qHTS against the LOPAC library (AID 1347166). Summed up: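 KDM5BDeltaAP (200nM final) in 50mM HEPES pH 7.5, 0.01% Tween-20 was preincubated with compound for 10 min at room temperature. A substrate mix of 12.5uM H3K4Me3, 25uM a-ketoglutarate, ascorbate, Fe2+, NAD+ and formaldehyde dehydrogenase was then added. NADH fluorescence (340/450 nm) was read initially and after 30 min.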
Chain of Lysine-specific demethylase 5B (Homo sapiens) (Q9UGL1 whole entry, looked up): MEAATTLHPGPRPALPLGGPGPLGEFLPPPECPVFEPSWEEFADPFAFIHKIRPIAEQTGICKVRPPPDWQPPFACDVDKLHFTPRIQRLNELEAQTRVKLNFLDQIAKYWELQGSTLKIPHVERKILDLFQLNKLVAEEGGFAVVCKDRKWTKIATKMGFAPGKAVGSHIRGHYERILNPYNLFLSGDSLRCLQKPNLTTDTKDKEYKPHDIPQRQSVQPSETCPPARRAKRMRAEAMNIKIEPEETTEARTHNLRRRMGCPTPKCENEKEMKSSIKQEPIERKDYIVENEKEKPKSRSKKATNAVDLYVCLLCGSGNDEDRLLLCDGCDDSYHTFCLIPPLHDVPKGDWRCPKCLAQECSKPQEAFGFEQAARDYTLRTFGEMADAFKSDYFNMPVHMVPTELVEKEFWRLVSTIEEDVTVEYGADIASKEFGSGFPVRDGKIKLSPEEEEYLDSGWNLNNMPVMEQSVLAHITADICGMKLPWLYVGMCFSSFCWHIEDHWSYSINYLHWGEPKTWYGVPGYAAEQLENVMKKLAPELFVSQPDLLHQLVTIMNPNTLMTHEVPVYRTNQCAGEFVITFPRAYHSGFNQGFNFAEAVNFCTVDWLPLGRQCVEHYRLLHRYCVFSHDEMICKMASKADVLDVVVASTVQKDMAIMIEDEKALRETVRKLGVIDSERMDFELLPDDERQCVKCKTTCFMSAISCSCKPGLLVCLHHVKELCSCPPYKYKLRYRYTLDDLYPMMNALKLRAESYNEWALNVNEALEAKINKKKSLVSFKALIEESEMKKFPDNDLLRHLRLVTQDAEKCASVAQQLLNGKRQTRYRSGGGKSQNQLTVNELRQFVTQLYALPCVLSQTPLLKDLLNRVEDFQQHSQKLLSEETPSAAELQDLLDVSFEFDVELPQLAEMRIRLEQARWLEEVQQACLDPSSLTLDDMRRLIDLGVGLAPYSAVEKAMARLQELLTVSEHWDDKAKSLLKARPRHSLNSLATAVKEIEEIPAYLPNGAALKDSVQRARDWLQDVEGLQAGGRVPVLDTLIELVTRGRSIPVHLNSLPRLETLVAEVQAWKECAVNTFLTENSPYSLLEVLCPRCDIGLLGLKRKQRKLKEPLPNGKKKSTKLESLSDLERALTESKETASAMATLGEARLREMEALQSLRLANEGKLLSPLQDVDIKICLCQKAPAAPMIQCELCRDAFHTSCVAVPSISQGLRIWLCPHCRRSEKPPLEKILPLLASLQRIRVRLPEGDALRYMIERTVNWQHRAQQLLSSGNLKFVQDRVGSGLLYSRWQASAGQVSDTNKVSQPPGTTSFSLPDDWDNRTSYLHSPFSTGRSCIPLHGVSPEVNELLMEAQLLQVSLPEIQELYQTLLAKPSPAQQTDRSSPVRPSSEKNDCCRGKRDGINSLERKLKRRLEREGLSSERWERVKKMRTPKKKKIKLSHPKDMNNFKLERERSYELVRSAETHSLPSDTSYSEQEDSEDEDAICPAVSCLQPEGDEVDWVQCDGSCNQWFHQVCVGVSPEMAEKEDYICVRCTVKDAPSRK

Experiment [8] in a line: Tertiary RLuc qRT-PCR qHTS assay for Zika virus inhibitors (AID 1347169). Further: top concentration of the series differs between compounds; nearly all actives have a fitted effect of over 55% in size. In short, it runs like this: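 Vero, 1,000 cells/well, o/n 37 C; cpd pinned in DMSO; ZIKV-RLuc Cambodian, MOI 1-2, 48-72 h 37 C; live-cell RLuc substrate, lum read at 1-1.5 h.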
A short description of experiment [9]: qHTS to identify inhibitors of the type 1 interferon - major histocompatibility complex class I in skeletal muscle: primary screen against the NCATS LOPAC collection (AID 1347405).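 Further: lytic HiBiT luminescence reporting HLA-B protein level.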 Summed up:
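After 24 h at 37 C with compounds (7-point, 1:4.3 dilutions, 46 uM top final) plus 4 ng/ml IFN-beta, luminescence from lytic HiBiT detection was measured. HLA-B*08:01 in C25cl48 myoblasts carried an endogenous C-terminal HiBiT tag; medium lacked dexamethasone.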

Experiment [10] can be described thus: qHTS for inhibitors of adenylyl cyclases using a fission yeast platform: a pilot screen against the NCATS LOPAC library (AID 1347410). Summed up:
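Fission yeast qHTS: CHP2027 cells (AC9-GNAS-PDE4D2, fbp1-GFP), 5x10^6 cells/mL working density, EMM + His/Lys/Ura; LOPAC at up to 57 µM final; 18 h dark, 30C; GFP by laser cytometry. DPI positive control, DMSO vehicle.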

A short description of experiment [11]: Validation qHTS assay for inhibitors of Activation Induced Cytidine Deaminase (AID): UDG Counterscreen signal (AID 1347427). Summed up: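 Fluorescence at 560 nm excitation, 665 nm emission reports UDG signal after 250 mM NaOH (2x) addition and 30 min. Enzymes (AID 1 uM, UDG 2 U/mL, at 4/3x) preincubated 10 min with compound, then 4 h with 4x 250 nM DJC20/DJC23 substrate at room temperature.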

Experiment [12] addresses Single-stranded DNA cytosine deaminase (Homo sapiens) (UniProt Q9GZX7). Put plainly: Validation qHTS assay for inhibitors of Activation Induced Cytidine Deaminase (AID): AID signal (AID 1347429). Further: potency means the concentration at half of the fitted maximal effect. Summed up: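 Compounds (final up to 114 uM) preincubated with AID plus UDG; 250 nM DJC20/DJC23 substrate mix (4x stock) added, 4 hr at room temperature, then NaOH, 30 min. Read 1 fluorescence at 540 nm excitation, 590 nm emission.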

Experiment [13] in a line: Primary qHTS for inhibitors of La Crosse Virus (LACV) - induced cell death in SH-SY5Y cells (AID 1508616).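 Further: top concentration of the series differs between compounds; higher means more rescue of cells from virus-induced death.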 Summed up: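 Rescue of virus-induced death was read as ATPLite luminescence after 6 days at 37C, scaled between DMSO wells with LACV and without virus. Cells were SH-SY5Y, 6000/well, infected at 0.01 MOI after compound addition.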
Experiment [14] is described as follows: Primary qHTS for small molecule stabilizers of the endoplasmic reticulum resident proteome: Secreted ER Calcium Modulated Protein (SERCaMP) assay (AID 1508630). Summed up:
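The SH-SY5Y reporter protocol was run at 3 concentrations up to 38.3 uM (primary) or 11 concentrations (follow-up): 16 h compound, 100 nM thapsigargin for 4 h, then extracellular luciferase luminescence.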

Experiment [15] concerns the target Papain (Carica papaya) (UniProt P00784). As to the kind of experiment: Primary qHTS assay for inhibitors of the protease papain (AID 1645873).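 Further: papain turnover of Z-FR-AMC read as the AMC fluorescence gain over 10 min; potency means the concentration at half of the fitted maximal effect.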
Experiment [16] deals with Rap guanine nucleotide exchange factor 3 (Homo sapiens) (UniProt O95398). As to the kind of experiment: Confirmatory qHTS for antagonist of cAMP-regulated guanine nucleotide exchange factor 3 (EPAC1) (AID 1645880). Further: potency means the concentration at half of the fitted maximal effect; nearly all actives have a fitted effect of over 55% in size. In short, it runs like this: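 Released BODIPY-GDP fluoresces less than Rap1-bound BODIPY-GDP; the signal is followed at 480/540 nm at 5-min intervals over 30 min, after 5 min at room temperature. Reactions contain 100 nM EPAC1, 250 nM RAP1B-BODIPY-GDP and 50 uM GDP; results are normalized to ATA and DMSO.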
Chain of Rap guanine nucleotide exchange factor 3 (Homo sapiens) (O95398 whole entry, looked up): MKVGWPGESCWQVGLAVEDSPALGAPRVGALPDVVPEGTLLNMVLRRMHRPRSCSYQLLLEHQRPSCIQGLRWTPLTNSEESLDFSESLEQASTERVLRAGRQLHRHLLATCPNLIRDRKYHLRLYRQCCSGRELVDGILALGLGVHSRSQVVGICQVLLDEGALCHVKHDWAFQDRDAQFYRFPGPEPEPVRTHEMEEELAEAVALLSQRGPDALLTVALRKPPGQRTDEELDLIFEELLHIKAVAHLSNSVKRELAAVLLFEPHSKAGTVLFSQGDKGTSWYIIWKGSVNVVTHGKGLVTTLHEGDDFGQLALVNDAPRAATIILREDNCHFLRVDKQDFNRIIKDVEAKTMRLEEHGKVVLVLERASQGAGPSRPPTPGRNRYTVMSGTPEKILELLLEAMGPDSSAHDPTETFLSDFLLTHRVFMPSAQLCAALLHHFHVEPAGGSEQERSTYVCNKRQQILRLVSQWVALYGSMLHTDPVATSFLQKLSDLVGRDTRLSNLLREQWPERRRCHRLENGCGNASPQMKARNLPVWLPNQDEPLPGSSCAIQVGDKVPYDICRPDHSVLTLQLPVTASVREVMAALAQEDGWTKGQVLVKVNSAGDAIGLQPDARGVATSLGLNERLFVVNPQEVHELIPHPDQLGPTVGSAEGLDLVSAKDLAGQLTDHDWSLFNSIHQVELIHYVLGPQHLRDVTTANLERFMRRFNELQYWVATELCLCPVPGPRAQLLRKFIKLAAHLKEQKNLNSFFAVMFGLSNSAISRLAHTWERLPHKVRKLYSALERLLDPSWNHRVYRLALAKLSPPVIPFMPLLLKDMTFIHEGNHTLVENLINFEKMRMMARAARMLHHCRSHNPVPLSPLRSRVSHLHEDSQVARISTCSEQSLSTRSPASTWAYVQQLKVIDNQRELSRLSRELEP

The target is the same in experiment [17]. Put plainly: Confirmatory qHTS for agonist of cAMP-regulated guanine nucleotide exchange factor 3 (EPAC1) (AID 1645881).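 Further: EPAC1 catalysed release of BODIPY-GDP from Rap1B seen as fluorescence loss; nearly all actives have a fitted effect of over 75% in size.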
Experiment [18] concerns the target Rap guanine nucleotide exchange factor 4 (Homo sapiens) (UniProt Q8WZA2). Put plainly: Confirmatory qHTS for agonist of cAMP-regulated guanine nucleotide exchange factor 4 (EPAC2) (AID 1645884).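 Further: nucleotide exchange releases bodipy-GDP from Rap1 and this lowers its fluorescence; nearly all actives have a fitted effect of over 65% in size.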
The target is the same in experiment [19]. As to the kind of experiment: Confirmatory qHTS for antagonist of cAMP-regulated guanine nucleotide exchange factor 4 (EPAC2) (AID 1645885). Further: potency means the concentration at half of the fitted maximal effect; nearly all actives have a fitted effect of over 25% in size.
Experiment [20] concerns the target Metallo-beta-lactamase type 2 (Klebsiella pneumoniae) (UniProt C7C422). Put plainly: qHTS to identify inhibitors of the New Delhi Metallo-beta-lactamase (NDM): assay validation screen against the NCATS LOPAC Collection (AID 1794843). Further: potency means the concentration at half of the fitted maximal effect. In short, it runs like this: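 NDM-1 at 2 nM final in 50 mM HEPES pH 7.0, 1 uM ZnSO4, 0.01% Tween20, preincubated with LOPAC compounds pinned in DMSO; 50 uM nitrocefin (stock) added. Hydrolysis read as absorbance at 485 nm in the plateau phase.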

Experiment [21] has as its target Glutathione peroxidase 1 (Homo sapiens) (UniProt P07203). As to the kind of experiment: Primary qHTS Assay for Inhibitors of Recombinant Selenoprotein Glutathione Peroxidase 1 (GPX1) (AID 1845191). Further: nearly all actives have a fitted effect of over 65% in size. Summed up: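 GR-coupled readout: NADPH consumption tracked by fluorescence, ex 340/em 450 nm, at t=0 and after 15 min at RT. Final mix 10 nM GPX1, 1 mM GSH, 0.5 mM CHP, 0.5 mM NADPH, 100 nM GR, 0.01% BSA, following 30 min enzyme–compound preincubation.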

Chain of Rap guanine nucleotide exchange factor 4 (Homo sapiens) (Q8WZA2 whole entry, looked up): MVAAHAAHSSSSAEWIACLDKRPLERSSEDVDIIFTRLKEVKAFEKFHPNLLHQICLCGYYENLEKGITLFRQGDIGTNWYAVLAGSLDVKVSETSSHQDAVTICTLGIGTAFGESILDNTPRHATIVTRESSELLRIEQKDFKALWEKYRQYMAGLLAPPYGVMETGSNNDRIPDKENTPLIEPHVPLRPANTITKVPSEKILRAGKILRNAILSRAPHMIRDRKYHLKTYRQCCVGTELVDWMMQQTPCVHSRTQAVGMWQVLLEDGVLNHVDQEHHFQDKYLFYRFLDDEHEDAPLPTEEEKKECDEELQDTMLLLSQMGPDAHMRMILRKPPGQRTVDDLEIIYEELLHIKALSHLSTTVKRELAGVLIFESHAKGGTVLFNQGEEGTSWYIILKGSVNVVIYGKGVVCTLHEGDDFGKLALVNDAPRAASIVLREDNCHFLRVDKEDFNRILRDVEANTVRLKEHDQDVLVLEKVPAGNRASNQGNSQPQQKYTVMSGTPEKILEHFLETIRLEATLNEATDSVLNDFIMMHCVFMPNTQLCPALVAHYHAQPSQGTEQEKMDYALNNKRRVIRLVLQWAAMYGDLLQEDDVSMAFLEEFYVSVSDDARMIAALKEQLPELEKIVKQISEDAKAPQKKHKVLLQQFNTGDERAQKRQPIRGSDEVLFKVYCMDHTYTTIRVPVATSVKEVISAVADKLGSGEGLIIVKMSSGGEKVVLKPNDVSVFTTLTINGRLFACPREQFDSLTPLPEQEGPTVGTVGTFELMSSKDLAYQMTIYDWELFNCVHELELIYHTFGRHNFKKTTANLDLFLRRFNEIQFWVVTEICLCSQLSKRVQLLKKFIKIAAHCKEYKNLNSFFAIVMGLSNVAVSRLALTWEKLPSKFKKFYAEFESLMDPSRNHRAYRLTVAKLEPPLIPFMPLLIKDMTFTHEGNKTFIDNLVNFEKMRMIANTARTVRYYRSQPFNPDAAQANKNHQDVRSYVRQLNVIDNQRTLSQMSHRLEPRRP
Chain of Single-stranded DNA cytosine deaminase (Homo sapiens) (Q9GZX7 whole entry, looked up): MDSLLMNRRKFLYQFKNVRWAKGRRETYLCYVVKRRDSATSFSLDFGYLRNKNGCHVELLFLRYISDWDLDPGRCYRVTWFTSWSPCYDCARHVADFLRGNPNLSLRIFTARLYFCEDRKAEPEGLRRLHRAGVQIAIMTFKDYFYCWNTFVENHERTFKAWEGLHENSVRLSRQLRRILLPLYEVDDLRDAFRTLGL
Chain of Glutathione peroxidase 1 (Homo sapiens) (P07203 whole entry, looked up): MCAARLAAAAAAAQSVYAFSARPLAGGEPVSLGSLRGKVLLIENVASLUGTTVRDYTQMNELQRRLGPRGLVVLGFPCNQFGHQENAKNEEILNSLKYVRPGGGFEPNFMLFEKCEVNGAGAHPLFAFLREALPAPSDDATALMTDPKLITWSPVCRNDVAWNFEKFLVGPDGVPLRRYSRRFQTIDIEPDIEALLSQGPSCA
Chain of Metallo-beta-lactamase type 2 (Klebsiella pneumoniae) (C7C422 whole entry, looked up): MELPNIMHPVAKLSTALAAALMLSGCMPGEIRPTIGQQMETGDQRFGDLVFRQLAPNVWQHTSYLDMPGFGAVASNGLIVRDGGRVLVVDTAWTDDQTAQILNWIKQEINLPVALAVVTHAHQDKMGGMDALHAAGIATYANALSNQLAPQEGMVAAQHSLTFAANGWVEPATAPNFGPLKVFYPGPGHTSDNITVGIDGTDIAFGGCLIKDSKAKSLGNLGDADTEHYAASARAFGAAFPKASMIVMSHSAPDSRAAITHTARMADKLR
Chain of Papain (Carica papaya) (P00784 whole entry, looked up): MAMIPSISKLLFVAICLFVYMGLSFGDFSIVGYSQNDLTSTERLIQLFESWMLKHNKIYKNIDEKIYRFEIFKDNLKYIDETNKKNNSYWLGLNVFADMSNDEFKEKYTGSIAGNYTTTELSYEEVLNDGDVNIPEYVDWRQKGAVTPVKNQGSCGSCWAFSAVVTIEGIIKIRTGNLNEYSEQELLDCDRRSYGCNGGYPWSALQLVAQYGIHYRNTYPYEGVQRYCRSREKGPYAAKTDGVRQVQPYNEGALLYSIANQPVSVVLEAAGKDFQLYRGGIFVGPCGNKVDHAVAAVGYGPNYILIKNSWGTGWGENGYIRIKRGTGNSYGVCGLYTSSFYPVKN

Consider `Nc1c(S(=O)(=O)O)cc(Nc2ccc(Nc3nc(Cl)nc(Nc4ccc(S(=O)(=O)O)cc4)n3)c(S(=O)(=O)O)c2)c2c1C(=O)c1ccccc1C2=O`, for which the Potency in experiment [1] is 10.6 µM (active); in [2], 2.24 µM (active); in experiment [3], 8.91 µM (active); in experiment [4] it was 2 µM (active); in [5], 10 µM (active); in experiment [12] it was 28.2 µM (active). The Potency in experiment [15] was 1.78 µM (active); in [16] it was 9.93 µM (active); in [19] it was 22.1 µM (active); in experiment [20], 0.631 µM (active). The Potency entry in [6], in experiment [8], in [9], in experiment [14] and in experiment [21] was “inactive” in each case. For the same molecule, the result in experiment [7], in experiment [10], in experiment [11], in experiment [13], in experiment [17] and in [18] was inactive.
